rTrxR1 inhibitor: inhibitors of rat thioredoxin reductase 1; O89049; Potency, µM (series often up to 114 µM), for inactives: at the highest dose activity change, negative = inhibition, most hits filed as inhibitors; hit rate 1% among 390,000; recombinant rTrxR1, NADPH fluorescence consumption, selenite substrate; note: potency is the fitted concentration of half-maximal effect; % is set by controls: 0 for no effect and ±100 for the full control effect; nearly all actives have a fitted effect of over 65% in size
Target sequence (O89049 whole entry, looked up): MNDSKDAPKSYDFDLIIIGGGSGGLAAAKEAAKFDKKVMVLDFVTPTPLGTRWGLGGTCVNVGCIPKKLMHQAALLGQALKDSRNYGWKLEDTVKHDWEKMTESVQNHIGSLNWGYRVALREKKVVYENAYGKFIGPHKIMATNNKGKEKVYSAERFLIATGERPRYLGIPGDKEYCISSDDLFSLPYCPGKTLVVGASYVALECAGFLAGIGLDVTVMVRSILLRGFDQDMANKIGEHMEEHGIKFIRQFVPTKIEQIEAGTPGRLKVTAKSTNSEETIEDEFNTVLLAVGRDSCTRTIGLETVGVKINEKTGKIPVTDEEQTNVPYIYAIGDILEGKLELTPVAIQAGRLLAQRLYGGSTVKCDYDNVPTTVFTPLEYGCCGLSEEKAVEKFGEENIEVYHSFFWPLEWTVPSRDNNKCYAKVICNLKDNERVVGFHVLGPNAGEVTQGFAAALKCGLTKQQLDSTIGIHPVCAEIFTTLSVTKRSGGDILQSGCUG
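Rat TrxR1 (90 nM in the dispensed reagent) was pre-reduced with 400 uM NADPH for 5 min at room temperature, then incubated with compound for 15 min. After 400 uM selenite was added, NADPH fluorescence (Ex 340/Em 450 nm) was followed for 8 min.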
TrxR1 substrate: is turned over as a substrate by rat TrxR1; AID 588456; Potency, µM (doses to about 114 µM), inactives show at the highest dose activity change, negative = substrate turnover; hit rate 0.01% among 390,000; O89049; purified TrxR1 substrate turnover, NADPH consumption readout; note: potency is the fitted concentration of half-maximal effect; % is set by controls: 0 for no effect and ±100 for the full control effect; nearly all actives have a fitted effect of over 50% in size
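Rat TrxR1, dispensed at 90 nM, was prereduced with 400 uM NADPH (final) for 5 min at ~22 deg C, then incubated with compound 15 min before 400 uM selenite. A first-read NADPH fluorescence drop versus no-compound background flagged substrates.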
AT treatment: potential ataxia-telangiectasia treatments restoring KAP-1 phosphorylation; F2112 A-T fibroblasts, KAP-1 phosphorylation AlphaLISA; neocarzinostatin DNA damage 30 min before lysis; Potency, µM (doses to about 57.5 µM), without a hit: at the highest dose activation, hits mostly activators; hit rate 0.19% among 320,000; AID 485349; note: potency is the fitted concentration of half-maximal effect; % of control where 0% means no effect; nearly all actives have a fitted effect of over 45% in size
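hTERT-immortalized A-T patient fibroblasts (F2112), 500 cells/well in OPTI-MEM, 1% FBS, got compounds for 60 min, then NCS for 30 min at 37C. Lysates were then assayed for phospho-KAP-1 by AlphaLISA (anti-pKAP1 donor, anti-KAP1 acceptor beads), 6 hr at 25C.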
Pin1 inhibitor: blocks the human prolyl isomerase Pin1. Pin1 FP peptide displacement, HiFluor488, 10 min. Potency, µM (highest dose often 115 µM), inactives show at the highest dose activity, negative = inhibition, most hits filed as inhibitors. hit rate 0.009% among 390,000. AID 504891; active = well fitted inhibition curve with a large enough effect in the polarisation, with a control signal flat, not every such curve was filed as active; inconclusive = small, poorly fitted or top-dose-only effect, or effect the other way, or a change in a side signal; inactive = no such curve, though single readings can be large or run the other way; the % refers to the polarisation; note: potency is the fitted concentration of half-maximal effect; % is set by controls: 0 for no effect and ±100 for the full control effect
Target sequence (Q13526 whole entry, looked up): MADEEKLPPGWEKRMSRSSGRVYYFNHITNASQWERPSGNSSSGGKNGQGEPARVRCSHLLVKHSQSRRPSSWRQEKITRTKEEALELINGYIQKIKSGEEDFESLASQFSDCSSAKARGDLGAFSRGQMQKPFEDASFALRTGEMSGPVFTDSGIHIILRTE
N370S GC: inhibitors or activators of N370S glucocerebrosidase for Gaucher disease; Potency, µM (series often up to 59.4 µM), inactives show at the highest dose activity change, negative = inhibition, most hits filed as inhibitors; P04062; hit rate 0.092% among 330,000; N370S GC spleen homogenate, 4MU-glucoside fluorescence;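 note: potency is the fitted concentration of half-maximal effect; 0% = full enzyme activity and -100% = no enzyme basal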
Akt phos inh: blocks phosphorylation of Akt. activity change, % for hits at 50 µM. AID 651550. Neuro2A IGF-stimulated pAkt S473 HTRF, 20 min; stronger effect = lower value. hit rate 0.32% among 360,000; in the data active = activity change below about -80%; inconclusive = mostly about -51% to -80%; note: % is set by controls: 0 for no effect and ±100 for the full control effect
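Neuro2A cells in DMEM with 0.5% FBS, overnight at 37 deg C, given compound at single 50 µM final, then IGF (6 nM final) for 20 min at 37 deg C. Lysed; phospho-Akt Ser473 by HTRF after 24 h, 665/615 ratio.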
The depositor's hits bear a star; i = inactive; ? = inconclusive; . = no result given; [ ] = another dose, or the depositor's remark. Rows were chosen to be rich in hits. Some 1.4% of all compounds tested hit in one or more screens of this group. Unless noted, calls come from the whole dose curve; as a rule, active = well fitted curve in the direction sought with a large enough effect; inconclusive = small, poorly fitted or top-dose-only effect, or another doubt; inactive = no such curve, though single readings can be large; an effect the other way counts as inactive or inconclusive.

SMILES	rTrxR1 inhibitor	TrxR1 substrate	AT treatment	Pin1 inhibitor	N370S GC	Akt phos inh
O=C1c2ccccc2NC(c2cc(Br)c3c(c2)OCO3)N1Cc1ccco1 (stereo not given)	23%	37%	.	1%	.	.
COc1ccc(CN(Cc2ccccc2)C(=O)c2ccc(OC)cc2O)cc1	.	.	.	-2%	.	.
CN1CCN(Cc2cc(=O)oc3ccc(Cl)cc23)CC1	-4%	-8%	3%	2%	3%	-104%*
CCOC(=O)C(=O)Nc1nnc(Cc2ccc(OC)c(OC)c2)s1	-5%	-7%	28µM*	3%	1%	i
CCc1ccc2[nH]c(=O)c(CN(Cc3ccccc3)Cc3nnnn3Cc3ccco3)cc2c1	-24%	-1%	-5%	39%	-2%	i
CC(C)(C)N(Cc1ccc2c(c1)OCO2)C(=O)/C=C\S(=O)c1ccccc1 (stereo not given)	79µM*	-6%	.	1%	.	i
CCOc1ccc(/C=N/NC(=O)c2nnn(-c3nonc3N)c2-c2ccc(OCC)cc2)cc1	-6%[57.1 µM]	4%[57.1 µM]	-1%	-3%	2%	i
CN(Cc1ccccc1)c1nc2c(c(=O)[nH]c(=O)n2C)n1CCOc1ccccc1	-2%[57.1 µM]	6%[57.1 µM]	-1%	-6%	21%	-124%*
O=C(/C=C/c1ccc(Cl)cc1)c1ccc([N+](=O)[O-])o1	5µM*	-2%	17%	-6%	-14%	i
CCN1CCN(C2=C(NS(=O)(=O)c3ccc(NC(C)=O)cc3)C(=O)c3ccccc3C2=O)CC1	23%	-4%	11%	15%	3%	.
CCCCCCCCCC[n+]1ccc(/C=C/c2ccc(N(C)C)cc2)c2ccccc21	?	-14%	.	.	.	.
O=C(/C=C1\NC2(CCCC2)Cc2ccccc21)N1CCOCC1	40µM*	-4%	0%	-5%	-5%	i
COc1ccc(CNC(=O)CS(=O)Cc2nc(-c3ccc(OC)c(OC)c3)oc2C)cc1 (stereo not given)	-19%	8%	-14%	-4%	10%	i
COc1ccc(C(=O)N(Cc2ccccc2)Cc2ccccc2)cc1COc1ccc(NC(C)=O)cc1	.	.	.	2%	.	.
C=C(C)C(=O)Nc1cccc(C2=NOC3(C2)C[C@@H](C(N)=O)N(C(=O)C(=C)C)C3)c1 (stereo not given in full)	-18%[57.1 µM]	-5%[57.1 µM]	-6%	?	-6%	i
COc1ccc(-c2c3c(=O)n(C)c(=O)n(C)c3c3c(-c4ccc(C)cc4)nc4ccccc4n23)cc1	9%	-5%	.	-1%	.	.
CC(/C=C/c1ccco1)=N\NC(=O)c1cc(C)[nH]n1	16µM*	-4%	-3%	?	-19%	i
Cc1[nH]c2c(C)cccc2c1CC(=O)O	14%[57.1 µM]	17%	-1%	-1%	6%	i
O=C(O)/C=C/C(=O)NNC(=O)c1ccccc1Br	-4%	2%	-8%	2%	5%	i
COc1cccc2cc(C(=O)C3=C(O)C(=O)N(c4cc(C)on4)C3c3cccs3)oc12 (stereo not given)	50µM*	-17%	-6%	5%	1%	i
COc1cccc(C2c3c(ncn(Cc4cccs4)c3=N)Oc3ccc4ccccc4c32)c1 (stereo not given)	.	.	.	27%	.	.
COc1cc(NC(C)=O)c2ncccc2c1[N+](=O)[O-]	5%	-6%	-4%	-9%	-11%	i
COC(=O)CSc1nc(N)c(C#N)c(-c2ccc(O)cc2)c1C#N	16%[57.1 µM]	3%[57.1 µM]	-8%	-5%	-4%	i
Cn1ccc(=S)c2ccccc21	22µM*	-4%	-10%	0%	-1%	i
Cc1ccc(N(Cc2cc3ccc(C)cc3[nH]c2=O)C(=O)c2ccco2)c(C)c1	?	0%	3%	10%	21%	i
SMILES	rTrxR1 inhibitor	TrxR1 substrate	AT treatment	Pin1 inhibitor	N370S GC	Akt phos inh
Nc1sc2c(c1C(=O)c1ccccc1)CCCC2	?	-9%	-2%	-4%	6%	i
CCC(C)Sc1cccc(-c2nc3cc(C)ccn3c2NCc2ccccc2)c1 (stereo not given)	27%	41%	22µM*	7%	?	i
Cc1[nH]c2ccccc2c1C(c1ccccn1)c1c(C)[nH]c2ccccc12	40µM*	-2%	-2%	-2%	-1%	i
Cc1[nH][nH]c(=O)c1C(c1c(C)[nH][nH]c1=O)c1cn(Cc2ccc(Cl)c(Cl)c2)c2ccccc12	?	56µM*	-8%	4%	4%	i
Cc1ccc(/C=C/C(=O)N2CCN(Cc3ccccc3)CC2)o1	45µM*	-9%	1%	5%	-2%	i
COc1ccc(NC(=O)c2cc3c(s2)-c2c(C)cccc2OC3)cc1Cl	5%	11%	.	?	.	.
COc1ccc(N=Nc2nc(-c3ccccc3)c(-c3ccccc3)[nH]2)cc1	20%[57.1 µM]	-21%[57.1 µM]	-18%	?	-2%	i
O=S(=O)(Nc1c(S(=O)(=O)c2ccccc2)c2nc3ccccc3nc2n1C1CCCCC1)c1ccccc1	?	181%	8%	?	6%	i
O=S(=O)(NCC1CC1)c1cccc(S(=O)(=O)N2CCCC2)c1	20%	7%[57.1 µM]	0%	0%	2%	-112%*
Cc1cc(C(=O)N2CCN(S(C)(=O)=O)CC2)sc1-c1ccccc1	0%[57.1 µM]	2%[57.1 µM]	5%	-9%	-13%	-82%*
O=C(/C=C/c1ccco1)N(Cc1cccc(F)c1)C1CCS(=O)(=O)C1 (stereo not given)	35µM*	-4%	-4%	-6%	-1%	i
Cc1ccc(S(=O)(=O)Cn2nnnc2C(CC(C)C)N2CCN(C(=O)c3ccco3)CC2)cc1 (stereo not given)	-13%	-1%	-2%	-8%	?	i
O=C1Nc2ccc(S(=O)(=O)NCc3ccco3)c3cccc1c23	45µM*	9%	.	-4%	.	i
CC(C)CCn1nnnc1C(c1ccccc1)N1CCN(C)CC1 (stereo not given)	-11%	-7%	7%	-5%	-8%	i
N#Cc1cccc(NC(=S)Nc2ccccc2)c1	45µM*	-4%	2%	-1%	3%	i
CCOC(=O)c1cnc(-c2ccccc2)nc1C(F)(F)F	13%[57.1 µM]	2%[57.1 µM]	3%	0%	6%	i
Cc1[nH]c2ccccc2c1C(=O)CSc1nc2ccccc2c(=O)n1CCCN1CCOCC1	-13%	-6%	9%	11%	10µM*	i
CC(C)COc1ccc(C(=O)CCN2CCCCC2)cc1	1.4µM*	-10%	0%	3%	0%	i
CCOC(=O)Cn1nnc(-c2cc(OC)c(OC)c(OC)c2)n1	9%[57.1 µM]	-3%[57.1 µM]	-2%	2%	0%	i
N#Cc1cc([N+](=O)[O-])c(-n2nnc3ccccc32)c([N+](=O)[O-])c1	16µM*	-2%	3%	0%	-1%	i
CCSc1nc2c(c(-c3ccc(C)o3)c1C#N)CCCC2	13%[11.4 µM]	-21%[11.4 µM]	9%	18%	27%	i
CC(C)CNC(=O)N1[C@H](c2cccs2)[C@@H](C)C(=O)[C@@H](C)[C@@H]1c1cccs1	18%	18%	.	-5%	.	.
C[C@H]1CN([C@@H](C)CO)C(=O)c2cccc(NC(=O)c3ccncc3)c2O[C@H]1CN(C)C(=O)Nc1ccccc1	56µM*	4%	-3%	9%	.	i
CCN=C1SC(C(=O)Nc2cccc(C)c2)CC(=O)N1CC (stereo not given)	8%	0%	10%	0%	4%	i
Nn1c(SCC(=O)Nc2ccc(S(=O)(=O)N3CCCC3)cc2)nnc1C(F)(F)F	26%[57.1 µM]	22%[57.1 µM]	-1%	3%	2%	-107%*
CC(=O)N1CCN(C2c3cccc4cccc(c34)C2NS(=O)(=O)c2ccccc2)CC1 (stereo not given)	-4%	-2%	2%	-2%	-1%	i

High-throughput results deposited in PubChem by National Center for Advancing Translational Sciences (NCATS).
